Screening data as filed in PubChem BioAssay.
A selection: hits, their analogues and other compounds. The true share with any hit is near 2.3%.
CHO-K1 Ca PAM: M1 PAM counterscreen hit in parental CHO-K1 cells. ATP EC20, Fluo-8 calcium fluorescence; 0% at ATP EC20, 100% at ATP max. activation, % at 3 µM. 0.02% of 360,000 active;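 active means activation above the run cutoff, the mean activation of all test compounds plus 3 SD, cut at about 40% in these data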;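 further: peak over basal fluorescence ratio in a 140 s read after ATP addition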
CHRM1 antagonist: blocks human M1 muscarinic receptor; P11229; CHO-K1 hM1, Fluo-8 calcium fluorescence, ACh EC80 antagonist; inhibition, % at 3 µM; 1.3% of 360,000 active; AID 588852;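 active means percent inhibition above its own plate's cutoff, namely the mean of that plate's compound wells plus 3 SD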;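 further: peak over basal fluorescence ratio during 140 s after agonist addition; 0% = ACh EC80 plus DMSO and 100% = DMSO alone without agonist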
Target sequence (P11229 whole entry, looked up): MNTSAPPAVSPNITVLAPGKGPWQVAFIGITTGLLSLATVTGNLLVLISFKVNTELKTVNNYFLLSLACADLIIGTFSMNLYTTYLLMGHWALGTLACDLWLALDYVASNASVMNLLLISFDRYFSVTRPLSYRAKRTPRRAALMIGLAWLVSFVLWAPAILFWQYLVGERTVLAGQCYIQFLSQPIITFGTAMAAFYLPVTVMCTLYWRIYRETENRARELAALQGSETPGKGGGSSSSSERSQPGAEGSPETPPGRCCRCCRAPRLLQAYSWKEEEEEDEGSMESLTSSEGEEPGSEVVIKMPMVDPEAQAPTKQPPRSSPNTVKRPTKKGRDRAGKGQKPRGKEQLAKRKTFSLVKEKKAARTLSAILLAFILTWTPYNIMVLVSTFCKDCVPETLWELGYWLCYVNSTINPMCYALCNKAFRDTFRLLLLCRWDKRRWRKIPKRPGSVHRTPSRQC
CHRM1 PAM: positive allosteric modulators of human M1 muscarinic receptor | activation, % at 3 µM | AID 588819 | CHO-K1 hM1, Fluo-8 calcium fluorescence, ACh EC20; 0% = ACh EC20, 100% = maximal ACh | 0.088% of 360,000 active; in the data active means activation above about 19%, passing the limit was not always enough
CHRM1 agonist: agonists of human M1 muscarinic receptor. activation, % at 3 µM. P11229. CHO-K1 hM1, Fluo-8 calcium fluorescence, agonist mode; 0% DMSO, 100% acetylcholine EC100. 0.33% of 360,000 active;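 active means activation above the run's mean compound activation plus 3 SD, cut at about 16% in these data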;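 further: peak over basal fluorescence ratio within a 140 s kinetic read after compound addition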
CHO-K1 Ca antag: M1 antagonist counterscreen hit in parental CHO-K1 cells; 0.6% of 360,000 active; inhibition, % at 3 µM; ATP-induced calcium, Fluo-8 fluorescence; AID 602250;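 active means inhibition above a per-plate cutoff, the plate's mean sample inhibition plus 3 SD, cut at about 24% in these data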;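 further: 0% = DMSO plus EC80 ATP and 100% = DMSO alone without ATP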
CHO-K1 Ca ag: nonselective activator or artifact in parental CHO-K1 cells; Fluo-8 calcium fluorescence; scaled to maximal ATP response, vehicle zero; activation, % at 3 µM; 0.48% of 360,000 active; in the data active means activation above about 15%;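 further: untransfected CHO-K1 host cells lacking M1 receptor as counterscreen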
* marks the source's active call; other numbers are inactive results; . = no result given; ! = not confirmed by another sample.

SMILES | CHO-K1 Ca PAM | CHRM1 antagonist | CHRM1 PAM | CHRM1 agonist | CHO-K1 Ca antag | CHO-K1 Ca ag
Cc1ccc(Sc2c([N+](=O)[O-])c(C)nn2C)cc1 | -12 | 88* | -28 | -8 | -2 | 0
COc1ccc(NC(=O)c2cc3ccccc3cc2OC)cc1 | 4 | -1 | 4 | -5 | -6 | 1
COc1ccc(C(=O)Nc2nc3ccccc3s2)c(OC)c1 | -5 | -7 | -2 | -6 | 1 | 1
CN(C)CCOc1cc(Cl)cc(Cl)c1 | 10 | -5 | -9 | -10 | 1 | 0
O=C(/C=C/c1ccc(Cl)c(C(F)(F)F)c1)N1CCN(c2ccccn2)CC1 | 8 | -9 | 8 | -3 | -12 | 0
Nc1ccc2ccc(O)cc2c1 | -3 | -10 | 6 | -1 | 2 | 0
CC1c2cc3c(cc2CCN1C(=O)c1ccc(C(F)(F)F)cc1)OCCCO3 (centres undefined) | -10 | 34* | -23 | -5 | -18 | 4
O=C(c1cc(C2CC2)nn1-c1ccccc1)N1CCN(S(=O)(=O)c2cccc(F)c2)CC1 | -7 | 30* | -29 | -8 | 5 | 0
CC(C)(C)Cc1c(-c2ccccc2)nc2ccc(Cl)cn12 | -9 | 27* | -17 | -7 | 3 | 0
Cc1ccc(NC(=O)CSc2ccc(S(=O)(=O)N3CCCC3)cn2)cc1F | 15 | 5 | -6 | -1 | -2 | 16*
COc1ccc(Cl)cc1NC(=O)CN(C)C(=O)CN1C(=O)NC(C)(c2ccc3ccccc3c2)C1=O (centres undefined) | 20 | -6 | 14 | 1 | -17 | 4
O=C(CN1C(=O)/C(=C/c2ccc(Cl)cc2)SC1=S)NC1C=CS(=O)(=O)C1 (centres undefined) | 14 | -13 | 14 | 0 | -16 | -1
OC1CNc2c(ccc3ccccc23)C1 (centres undefined) | 16 | -9 | 5 | -1 | -13 | 2
O=C(Nc1ccncc1)Nc1ccc(F)c(Cl)c1 | 0 | 8 | 0 | 4 | 24* | 11
c1ccc(-c2nc(N3CCCCC3)nc3ccccc23)cc1 | 15 | 6 | -2 | -5 | -3 | 0
Cc1ccccc1Oc1ccc2c(c1)[C@@H]1C[C@H](N(C)C(=O)c3cccnc3)[C@H]([C@H](C)O)C(=O)N1CC2 | -11 | -19 | 8 | 0 | 33* | 0
CCCCNc1c(CC(C)C)nc2nc(C)cc(C)n12 | -9 | . | . | . | 25* | -1
CC(C)(C)c1cc(C(=O)NNC(=O)Nc2ccccc2)n(Cc2ccccc2)n1 | 6 | -8 | 4 | -2 | 2 | 5
COCc1c(C(=O)OCC(=O)N2c3ccccc3NC(=O)C2(C)C)oc2ccccc12 | -4 | 16 | -9 | 0 | 30* | 4
CCCNC(=O)Cn1c(=O)/c(=C/c2ccc(-c3ccc([N+](=O)[O-])cc3)o2)s/c1=C\C(=O)C(C)(C)C | 1 | 65* | -18 | 74* | 31* | 32*
CCOc1ccc(NC(=S)Nc2ccccc2C2CC2)cc1 | -15 | 10 | -9 | -6 | 26* | 0
O=C(COC(=O)C1(c2ccccc2F)CCCC1)N1CCNC1=O | 15 | -2 | 0 | -7 | 2 | 2
O=C1c2ccccc2C(c2nnnn2Cc2ccccc2)N1Cc1ccco1 (centres undefined) | 14 | . | . | . | -15 | 1
COc1ccc(CNc2ncc(-c3cccc([N+](=O)[O-])c3)n2C)c(OC)c1OC | -12 | 54* | -28 | -9 | 6 | -1
CCN(CC)S(=O)(=O)c1cccc(-c2nnc(SCCOc3ccc(Cl)cc3)o2)c1 | 18 | -20 | 2 | -2 | -8 | 0
SMILES | CHO-K1 Ca PAM | CHRM1 antagonist | CHRM1 PAM | CHRM1 agonist | CHO-K1 Ca antag | CHO-K1 Ca ag
CC(=C/c1ccccc1)/C=N/n1c(-c2ccncc2)n[nH]c1=S | 0 | -1 | 5 | 30* | -4 | 0
O=C(Cc1ccc(NC(=O)C2CCN(C(=O)C3CC3)CC2)cc1)Nc1cccc(C(=O)N2CCCCC2)c1 | -6 | -6 | 3 | -2 | -7 | 0
O=C(CN1C(=O)NC2(CCCCC2)C1=O)Oc1ccc2ccc(=O)oc2c1 | 6 | 2 | -1 | 0 | -12 | 1
COc1ccccc1C(=O)NNC(=O)C1CC=CCC1 (centres undefined) | 5 | -1 | -2 | -5 | 6 | 0
CCN1C[C@@H]2[C@@H]3C(=O)N(Cc4ccccc4)C(=O)[C@@H]3[C@](C)(C1=O)N2C(=O)c1ccc(F)cc1 | 8 | -4 | -1 | -3 | -10 | 0
Cc1ccc(-n2nnnc2CNC(=O)c2ccc(Br)o2)cc1C | 5 | -3 | 3 | -3 | -15 | 0
CN(C)CCCN(C(=O)c1ccco1)c1nc2c(F)cccc2s1 | -3 | 47* | -15 | 7 | -8 | 1
O=C(COC(=O)Cc1ccc(F)cc1)NC1CCS(=O)(=O)C1 (centres undefined) | -7 | -8 | 5 | 1 | -1 | 1
O=C(CSc1nc(=O)[nH]c2c1CCCC2)Nc1cc(C(F)(F)F)cc(C(F)(F)F)c1 | 8 | -12 | 7 | -4 | -2 | 1
Cc1cc(C)c2nc(N3CCC(C(=O)NCCCN4CCCCC4)CC3)sc2c1 | 11 | 76* | -20 | -5 | 13 | 0
COc1cccc(C2=NOC(C(=O)Nc3cc(C)on3)C2)c1 (centres undefined) | 19 | -19 | 2 | -2 | -13 | 2
Cc1cc(C)c(S(=O)(=O)NC(CC(=O)O)c2cccc([N+](=O)[O-])c2)c(C)c1 (centres undefined) | -14 | 6 | -8 | -5 | 25* | 0
CCS(=O)(=O)c1nc2ccccc2n1Cc1ccccn1 | 9 | 0 | 2 | -3 | -6 | 3
CN1CCN(S(=O)(=O)c2ccc(F)cc2)CC1 | 5 | 2 | -1 | -5 | -10 | 0
Cc1cc(C)c2oc(C(=O)N3CCN(C)CC3)cc(=O)c2c1 | -19 | -33 | 32* | -2 | -17 | 0
COc1ccc(CN2CCCCCC2)cc1 | -22 | -6 | 4 | -8 | 25* | 0
O=C(c1cccc(OC2CCN(Cc3cc(F)cc(F)c3)CC2)c1)N1CCCC1 | -10 | 2 | 6 | -5 | 18 | 0
O=C1CC(=C(c2ccccc2)c2ccccc2)C(=O)N1CCCCN1CCN(c2cccc(Cl)c2)CC1 | 11 | 39* | -8 | 7 | -2 | 0
Cc1cc(Oc2ccccc2)nc(NCc2ccccc2)n1 | -2 | 1 | -6 | 2 | 38* | 1
